Measurements taken from PubChem BioAssay.
Several values for one entry are separate records, joined by “and”; a condition that tells them apart may be missing. Equal values may be shown once. Inconclusive results are not listed. For some assays here: Entries with a potency or affinity are not part of this list. Activity calls are given as the source filed them. Unless noted, no rule for the calls is given here.

What was measured:
[1] = polyglutamine-triggered caspase-3 activation inhibitors, cell-based (AID 1583); conditions: polyglutamine-induced caspase-3 activation, cell assay; stronger effect = higher value;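 tested at 10 µM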
[2] = suppressors of polyQ aggregation in yeast, 75Q-TubU reporter (AID 1593); conditions: Yeast 75Q polyglutamine aggregation reporter
[3] = rescue of polyQ-huntingtin neuronal dysfunction in worms, whole organism, C. elegans mechanosensory neurons, N-terminal huntingtin (AID 1599); conditions: touch response, stronger effect = higher value
[4] = inhibitors of mitochondrial cytochrome c release, biochemical, purified mitochondria (AID 1603); conditions: stronger effect = lower value;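 also: mouse liver mitochondria challenged with calcium chloride; signal normalized to the plate average as 100%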
[5] = inhibitors of polyQ protein aggregation (AID 1604); conditions: polyglutamine-induced protein aggregation inhibition assay; stronger effect = higher value; tested at 2.5 µM
[6] = enhancers of glutamate uptake in motor neurons, MN-1 cell line (AID 1612); conditions: MN-1 motor neuron cells, stronger effect = higher value;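 also: tested at 1 µM final; 0% = mean of DMSO vehicle wells on each plate; positive means more glutamate uptake than control and negative means less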
[7] = suppressors of polyglutamine aggregation in yeast, 75Q-TubH (AID 1616); conditions: S. cerevisiae 75Q-TubH polyglutamine aggregation suppression; stronger effect = higher value
[8] = circadian clock period modulators, cell-based, LOPAC library, luminescence reporter (AID 2774); conditions: circadian reporter cells, at 7 µM, actives lie on both sides;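 also: values are relative to mean of DMSO wells on each plate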
[9] = liver-stage malaria parasite growth inhibition, primary screen, cell-based, HepG2, luciferase luminescence, HepG2 viability (AID 624349; in the data active = parasite load remaining mostly below about 12%, no sharp cut-off; inactive = mostly above about 10%;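 also: 100% = mean of DMSO negative control wells on the same plate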); conditions: P. berghei liver stage in HepG2, luciferase luminescence, concentration not given here; parasite load remaining: stronger effect = lower value; viability: measured here: HepG2 viability without parasites
[10] = tested on: Hepatitis C virus NS3 helicase; assay: HCV NS3 helicase inhibitors, primary screen, biochemical, fluorescence polarization, LOPAC1280 library (AID 687035; in the data active = inhibition above about 37%); conditions: Purified HCV NS3 helicase, Cy5-dT15 ssDNA binding fluorescence polarization; stronger effect = higher value; concentration not given here
[11] = Cy5 fluorescence quenching or enhancement artefacts, artefact control for HCV NS3 helicase inhibitor project, biochemical, LOPAC1280 (AID 687037); conditions: Cy5-DNA-NS3h complex fluorescence interference counterscreen
[12] = Cy5 fluorescence interference with SSB-bound oligo, artefact control for HCV NS3 helicase inhibitor project, biochemical, NIH Clinical Collection, E. coli SSB (AID 743268)
[13] = tested on: Hepatitis C virus NS3 helicase; assay: HCV NS3 helicase inhibitors, primary screen, biochemical, fluorescence polarization, NIH Clinical Collection (AID 743270); conditions: NS3 helicase binding to Cy5-dT15 DNA, stronger effect = higher value, concentration not given here
[14] = molecular target: Single-stranded DNA-binding protein (Escherichia coli (strain K12)) (UniProt P0AGE0); assay: E. coli SSB displacement from DNA, counter-screen for HCV NS3 helicase inhibitor project, biochemical, fluorescence polarization, NIH Clinical Collection (AID 743271; in the data active = inhibition above about 28%); conditions: stronger effect = higher value, concentration not given here
[15] = fluorescence interference in NS3h assay format, artefact control for HCV NS3 helicase inhibitor project, biochemical, NIH Clinical Collection (AID 743272); conditions: fluorescence interference counterscreen, stronger effect = lower value;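 also: HCV NS3 helicase with a Cy5 labelled single stranded DNA probe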
[16] = tested on: Neuropilin-2 / VEGF-C interaction (human); assay: inhibitors of NRP2–VEGF-C binding, biochemical, microplate binding format, z-score (AID 743281); conditions: microplate NRP2/VEGF-C binding assay; stronger effect = lower value
[17] = stimulators of nuclear beta-catenin in C2C12, primary screen, imaging, WNT3A-conditioned medium, mouse C2C12, NPC library (AID 1117326; in the data active = nuclear beta-catenin stimulation mostly above about 4.2%, no sharp cut-off; inactive = mostly below about 10%); conditions: stronger effect = higher value
[18] = stimulators of insulin release from INS-1E, primary screen, cell-based, 5 mM glucose, NPC library (AID 1117329;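 active = compound raises insulin release from rat beta cells at 5 mM glucose, no numeric limit stated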); conditions: rat INS-1E insulin secretion, at 10 µM, stronger effect = higher value
[19] = growth inhibition of GSK3B-pretreated HCT116 cells – cell-based, CellTiter-Glo, 0.2 to 20 µM (AID 1117336;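 active = compounds lowering colon cancer cell viability after pretreatment blocking the GSK3B kinase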); conditions: HCT116 viability after GSK3B inhibitor, at 20 µM, stronger effect = higher value
[20] = inhibition of endothelial tube formation, primary screen, imaging, VEGF stimulated, CD31 staining, tube area, NPC library (AID 1117340;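 active = compound that reduces growth-factor-driven endothelial tube area in a mixed cell culture, no cutoff stated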); conditions: VEGF-stimulated ADSC/ECFC co-culture, at 10 µM, stronger effect = higher value
[21] = glucagon-like peptide 1 release enhancers, primary assay, NCI-H716 cell line, NPC library (AID 1117341;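 active = compound raises GLP1 secretion from the human gut endocrine cells, with no numeric limit stated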); conditions: NCI-H716 cells, at 10 µM, stronger effect = higher value
[22] = HCT116 colon cancer cell growth inhibition, primary screen, CellTiter-Glo luminescence, NPC library (AID 1117342;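 active = compounds that lower survival of HCT116 colon cancer cells in the luminescence readout, no numeric limit stated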); conditions: at 20 µM (top of the series)
[23] = CellTiter-Glo luminescent readout of SW480 viability loss, NPC library primary (AID 1117343;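 active = compounds that lower viability of the colon cancer cells in the luminescence readout, with no numeric limit stated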); conditions: CellTiter-Glo luminescence; at 20 µM (top of the series)
[24] = decreased DLD-1 cellular survival, CellTiter-Glo luminescent readout, NPC compound collection, primary HTS (AID 1117346;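 active = compounds that lower survival of DLD-1 colon cancer cells in the luminescence readout, no cutoff given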); conditions: DLD-1 viability, CellTiter-Glo luminescence; at 20 µM (top of the series)
[25] = molecular target: 6-phosphogluconate dehydrogenase, decarboxylating (Homo sapiens) (UniProt P52209); assay: 6PGD enzyme inhibitors, primary screen, biochemical, human, recombinant enzyme, NADPH absorbance (AID 1159550;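 active = at least 20% inhibition of 6-phosphogluconate dehydrogenase activity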); conditions: recombinant 6PGD, NADPH absorbance 341 nm; at 10 µM; stronger effect = higher value
Chain of 6-phosphogluconate dehydrogenase, decarboxylating (Homo sapiens) (P52209 whole entry, looked up): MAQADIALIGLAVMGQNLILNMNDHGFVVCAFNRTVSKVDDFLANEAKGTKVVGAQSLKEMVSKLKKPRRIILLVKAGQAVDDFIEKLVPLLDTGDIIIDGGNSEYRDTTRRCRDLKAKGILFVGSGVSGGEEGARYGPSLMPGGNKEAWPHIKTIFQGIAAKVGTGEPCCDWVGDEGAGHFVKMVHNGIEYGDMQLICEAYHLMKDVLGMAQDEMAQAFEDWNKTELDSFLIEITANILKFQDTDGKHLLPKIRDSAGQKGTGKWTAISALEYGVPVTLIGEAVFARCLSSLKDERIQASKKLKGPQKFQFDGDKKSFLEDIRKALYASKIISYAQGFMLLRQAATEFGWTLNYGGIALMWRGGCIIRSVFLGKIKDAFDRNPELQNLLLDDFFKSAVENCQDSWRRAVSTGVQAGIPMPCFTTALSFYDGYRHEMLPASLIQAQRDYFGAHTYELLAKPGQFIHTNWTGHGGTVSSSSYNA

[26] = modulation of C. elegans fzo-1 (AID 1259413);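 also: fzo-1 mutant C. elegans worms in liquid wells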; conditions: C. elegans fzo-1 modulator screen, mean read-out; stronger effect = higher value
[27] = differential killing of epithelial or mesenchymal cells, primary screen, imaging, PC-3E GFP, TEM4-18 mCherry, co-culture (AID 1345086;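 active = compounds killing one labelled cell type while sparing the other, by normalised counts and ratio limits, not self-fluorescent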;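 also: cells exposed to compound for 72 h before imaging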;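 as to red/green cell ratio (normalised): normalised mesenchymal count divided by normalised epithelial count so high means epithelial killing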); conditions: imaging cell counts, at 1 µM
[28] = tested on: Aerobactin synthetase IucA (Klebsiella pneumoniae); assay: IucA aerobactin synthetase inhibitors, biochemical, Tocris library, absorbance (AID 1345561); conditions: purified IucA enzyme assay, absorbance (OD) read-out; stronger effect = lower value;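 tested at 8 µM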;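 also: 100% = enzyme without compound and 0% = no enzyme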
[29] = growth inhibition of DIPG glioma cells, dose response, cell-based, SU-DIPG-XIII, MIPE4.0, CellTiter-Glo, qHTS (AID 1347061; cut-off not given, nearly all actives have AC50 up to about 37 µM;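 also: cells exposed to compound for 48 hours before readout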); conditions: SU-DIPG-XIII viability, CellTiter-Glo ATP luminescence
[30] = growth inhibition of DIPG glioma cells, dose response, cell-based, JHH-DIPG-1, MIPE4.0, CellTiter-Glo, qHTS (AID 1347062; cut-off not given, nearly all actives have AC50 up to about 27 µM); conditions: JHH-DIPG-1 viability, CellTiter-Glo ATP luminescence
[31] = growth inhibition of DIPG glioma cells, dose response, cell-based, SU-DIPG-IV, MIPE4.0, CellTiter-Glo, qHTS (AID 1347063; cut-off not given, nearly all actives have AC50 up to about 30 µM;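 also: compound exposure lasted 48 hours before the viability readout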); conditions: SU-DIPG-IV viability, CellTiter-Glo ATP luminescence
[32] = phospholipid biosynthesis inhibitors in animal cells, primary screen, cell-based, LOPAC library, screen 4 (AID 1347384); conditions: phospholipid biosynthesis inhibition screen, at 10 µM
[33] = survival rescue of mitochondrial mutant cells in low glucose, primary screen, MELAS cybrids, Rieske KO mouse fibroblasts, CellTiter-Glo (AID 1508586;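 active = mean z-score across replicates of 1.96 or higher in either the MELAS or the Rieske mutant cell line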;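 also: z relative to plate mean and SD of compound and empty wells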)
[34] = molecular target: NAD(+) hydrolase SARM1 (Homo sapiens) (UniProt Q6SZW1); assay: SARM1 TIR NADase inhibitors, cell lysate, NAD-Glo luminescence (AID 1508614;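 active = compound whose remaining NAD level is above about 45 nM, limit read from the data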;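 also: higher remaining NAD means stronger inhibition of SARM1 NADase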); conditions: SAM-TIR HEK293T lysate NADase, at 1 µM, stronger effect = higher value
Chain of NAD(+) hydrolase SARM1 (Homo sapiens) (Q6SZW1 whole entry, looked up, the tested form may be a part): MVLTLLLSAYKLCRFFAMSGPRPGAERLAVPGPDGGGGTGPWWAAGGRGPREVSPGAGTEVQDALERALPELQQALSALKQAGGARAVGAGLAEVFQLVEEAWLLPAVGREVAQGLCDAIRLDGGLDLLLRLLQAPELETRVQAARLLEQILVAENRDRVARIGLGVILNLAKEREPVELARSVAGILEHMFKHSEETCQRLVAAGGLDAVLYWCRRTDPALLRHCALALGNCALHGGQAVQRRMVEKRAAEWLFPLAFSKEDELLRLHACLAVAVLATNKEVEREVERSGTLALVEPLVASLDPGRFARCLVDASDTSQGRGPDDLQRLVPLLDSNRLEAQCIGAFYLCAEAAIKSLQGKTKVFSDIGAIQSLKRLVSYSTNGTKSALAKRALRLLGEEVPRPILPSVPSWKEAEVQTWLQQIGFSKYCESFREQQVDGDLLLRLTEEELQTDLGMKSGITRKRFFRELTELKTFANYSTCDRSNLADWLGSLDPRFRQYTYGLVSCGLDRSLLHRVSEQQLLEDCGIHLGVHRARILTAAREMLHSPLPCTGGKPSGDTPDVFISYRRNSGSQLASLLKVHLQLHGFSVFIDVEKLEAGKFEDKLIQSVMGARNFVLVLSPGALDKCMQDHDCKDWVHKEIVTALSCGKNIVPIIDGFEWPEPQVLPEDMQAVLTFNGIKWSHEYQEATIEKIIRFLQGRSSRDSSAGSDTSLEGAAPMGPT

[35] = molecular target: Mitogen-activated protein kinase 7 (Homo sapiens) (UniProt Q13164); assay: ERK5 transactivation activators in reporter cells, primary screen, cell-based, HTS (AID 1508626;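 active = luciferase signal above three times the same-plate solvent-only control wells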;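 also: luciferase driven by Gal4-ERK5 fusion binding five Gal4 sites before minimal TATA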); conditions: HeLa Gal4-ERK5 transactivation, 18 h, at 5 µM, stronger effect = higher value
Chain of Mitogen-activated protein kinase 7 (Homo sapiens) (Q13164 whole entry, looked up, the tested form may be a part): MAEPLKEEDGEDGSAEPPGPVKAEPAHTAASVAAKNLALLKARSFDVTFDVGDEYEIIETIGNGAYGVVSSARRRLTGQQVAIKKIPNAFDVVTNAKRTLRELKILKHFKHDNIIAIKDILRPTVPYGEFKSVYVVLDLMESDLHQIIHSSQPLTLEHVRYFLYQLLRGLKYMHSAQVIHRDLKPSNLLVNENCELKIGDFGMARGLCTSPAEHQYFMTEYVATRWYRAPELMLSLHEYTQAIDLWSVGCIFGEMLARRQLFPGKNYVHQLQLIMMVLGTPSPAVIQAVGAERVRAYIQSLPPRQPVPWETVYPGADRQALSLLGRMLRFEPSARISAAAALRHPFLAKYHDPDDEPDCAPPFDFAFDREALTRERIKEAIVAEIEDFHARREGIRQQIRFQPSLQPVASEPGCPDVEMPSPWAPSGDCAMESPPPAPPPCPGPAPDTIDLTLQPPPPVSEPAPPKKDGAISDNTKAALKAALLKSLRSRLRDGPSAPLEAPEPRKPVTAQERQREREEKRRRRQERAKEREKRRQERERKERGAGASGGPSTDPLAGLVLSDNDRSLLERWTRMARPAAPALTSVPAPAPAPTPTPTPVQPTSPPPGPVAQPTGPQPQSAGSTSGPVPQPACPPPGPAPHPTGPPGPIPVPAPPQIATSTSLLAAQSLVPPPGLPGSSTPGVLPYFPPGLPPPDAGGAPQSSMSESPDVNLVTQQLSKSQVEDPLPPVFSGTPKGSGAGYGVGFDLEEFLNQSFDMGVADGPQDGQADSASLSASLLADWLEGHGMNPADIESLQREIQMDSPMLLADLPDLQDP

[36] = hESC survival regulators, cell-based (AID 493140); conditions: human embryonic stem cell survival screen; stronger effect = higher value;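 also: cells exposed to compounds for four days before counting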
[37] = sensitizers of A549 cells to miR-34 induction, primary screen, imaging, A549 dox-inducible miR-34, nuclei and caspase counts (AID 1347080;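 active = compounds whose cell count with miR-34 switched on is under 0.7 times the count with it off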); conditions: A549 miR-34 inducible, Hoechst nuclei count, 48 h
[38] = viability rescue of complex I mutant cybrids, primary screen, cell-based, galactose medium, ATP luminescence (AID 1645843;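 active = z-score of at least 1.8 in each of two replicates, scored against plate mean and spread of sample wells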;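 also: positive z means more ATP and so rescue of galactose-driven cybrid death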); conditions: complex I mutant cybrid cells, 72 h, stronger effect = higher value
F380Y = assay: modulators of BK channel variants, profiling panel, selectivity assay, cell-based, U2OS BacMam, thallium flux, beta subunits (AID 1259406;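 active = thallium flux through the channel raised or lowered by more than 3 SD from vehicle-only wells, actives on both sides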;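 also: initial slope of Thallos dye fluorescence rise after thallium is added; log ratio against the mean of 0.3% DMSO vehicle wells on the same plate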); conditions: at 30 µM
F380Y/beta1 = assay: as above; conditions: at 30 µM
F380Y/beta2Delta = assay: as above; conditions: at 30 µM
F380Y/beta4 = assay: as above; conditions: at 30 µM
[39] = molecular target: Calcium-activated potassium channel subunit alpha-1 (Homo sapiens) + Leucine-rich repeat-containing protein 26 (Homo sapiens) (UniProt Q12791+Q2I0M4); assay: as above; conditions: F380Y/Slo1WT/gamma1, at 30 µM
Chain of Calcium-activated potassium channel subunit alpha-1 (Homo sapiens) + Leucine-rich repeat-containing protein 26 (Homo sapiens) (Q2I0M4 whole entry, looked up, one chain of several): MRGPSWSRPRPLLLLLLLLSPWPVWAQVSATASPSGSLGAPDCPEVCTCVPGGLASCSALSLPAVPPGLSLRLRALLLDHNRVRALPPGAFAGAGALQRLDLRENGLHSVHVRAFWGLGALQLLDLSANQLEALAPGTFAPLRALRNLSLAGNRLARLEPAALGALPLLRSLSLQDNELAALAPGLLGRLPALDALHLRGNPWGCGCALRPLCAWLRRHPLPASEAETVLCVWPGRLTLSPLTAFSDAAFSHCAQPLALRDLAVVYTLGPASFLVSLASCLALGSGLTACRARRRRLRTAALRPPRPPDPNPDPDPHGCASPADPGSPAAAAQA

R275C = assay: as above; conditions: at 30 µM
R275C/beta1 = assay: as above; conditions: at 30 µM
R275C/beta2Delta = assay: as above; conditions: at 30 µM
R275C/beta4 = assay: as above; conditions: at 30 µM
R275C/Slo1WT/beta2 = assay: as above; conditions: at 30 µM
[40] = MELAS cybrid survival, CellTiter-Glo 48 h, stronger effect = higher value
[41] = Rieske KO mouse fibroblast survival, CellTiter-Glo 72 h

CCOC(=O)N1CCC(=C2c3ccc(Cl)cc3CCc3cccnc32)CC1
0.823 and 1.1 and 0.356: z-score [33, 41]
1%: nuclear beta-catenin stimulation ([17]; stimulation, at 2 µM)
0.8: score [2]
56.9%: inhibition of aggregation [5]
active: viability decrease [19] 94.1% | inhibition of viability [22] 98.8% | viability decrease (inhibition) [23] 94% | viability decrease (inhibition) [24] 97.2% | AC50 [31] 18.7 µM
0.99: normalised cell number ([27]; measured here: epithelial PC-3E GFP cell survival)
4.23: cytochrome c release ratio [4]
15.4%: inhibition [1]
0.519: aggregation suppression score [7]
-2.42%: glutamate uptake change [6]
inactive: period change [8] -0.1 h | parasite load remaining [9] 39.1% and 10.2% and 5.21% | inhibition [10] 0% | fluorescence ratio (interference) [11] 1 | fluorescence ratio [12] 0.91 | inhibition [13] -3.56% | inhibition [14] 6.83% | fluorescence ratio [15] 0.9 | z-score [16] 0.735 | nuclear beta-catenin stimulation ([17]; at 10 µM) 1.8% | insulin secretion stimulation [18] 6.9% | tube area decrease [20] 39.2% | GLP1 secretion stimulation [21] 14.3% | inhibition [25] 4.3% | mean signal [26] 253 | red/green cell ratio (normalised) ([27]; actives lie on both sides, counts scaled to control wells, 1 = unselective) 1.35 | remaining activity [28] 99.4% | outcome [29] | outcome [30] | outcome [32] | z-score [33, 40] -0.418 and -1.77 and -2.01 | remaining NAD [34] 10 nM | luciferase signal [35] 48 AU
1.34: normalised cell number ([27]; measured here: mesenchymal TEM4-18 mCherry cell survival)
-2.91: rescue above control [3]
101% and 59.1% and 70%: viability [9]

C#C[C@]1(O)CC[C@H]2[C@@H]3CCC4=Cc5oncc5C[C@]4(C)[C@H]3CC[C@@]21C
7160 and 7050 and 6060: cell count ([37]; measured here: total cells with miR-34 induction, stronger effect = lower value)
inactive: survival [36] 10.4 | fluorescence ratio [12] 1.05 | inhibition [13] -3.18% | inhibition [14] 4.1% | fluorescence ratio [15] 1.01 | nuclear beta-catenin stimulation ([17]; at 10 µM) -0.9% | insulin secretion stimulation [18] 1.9% | tube area decrease [20] 15% | GLP1 secretion stimulation [21] 1.4% | inhibition [25] 14% | fold change ([37]; stronger effect = lower value, cell number ratio, induced over uninduced) 0.976 and 0.855 and 0.842 | z-score [33, 40] -0.753 and -0.503 | remaining NAD [34] 10 nM | luciferase signal [35] 32 AU | z-score [38] -1.4 and -1.46 | log fold change Tl+ flux (F380Y) -0.00831 | log fold change Tl+ flux (F380Y/beta1) 0.032 | log fold change Tl+ flux (F380Y/beta2Delta) -0.066 | log fold change Tl+ flux (F380Y/beta4) -0.0261 | log fold change Tl+ flux [39] 0.00932 | log fold change Tl+ flux (R275C) 0.0195 | log fold change Tl+ flux (R275C/beta1) 0.048 | log fold change Tl+ flux (R275C/beta2Delta) -0.00872 | log fold change Tl+ flux (R275C/beta4) 0.0847 | log fold change Tl+ flux (R275C/Slo1WT/beta2) -0.016
7330 and 8240 and 7200: cell count ([37]; measured here: total cells without miR-34 induction)
-0.343 and -0.0493: z-score [33, 41]
active: viability decrease [19] 76.5% | inhibition of viability [22] 82.4% | viability decrease (inhibition) [23] 84.4% | viability decrease (inhibition) [24] 75.7%
0%: nuclear beta-catenin stimulation ([17]; stimulation, at 2 µM)
3.35 and 1.24 and 1.49: fold change ([37]; measured here: relative caspase fold change +Dox/-Dox)
